# BAZ2B inh: blocks human BAZ2B | Q9UIF8 | AlphaScreen BAZ2B-H3K14Ac peptide displacement | 4.4% of 360,000 active | AID 504333 | Potency, µM (series often up to 114 µM), for inactives: at the top dose activity change, negative = inhibition, usual class: inhibitors; also: % is scaled to controls: 0 for no effect and ±100 for the full control effect; nearly all actives have a fitted effect of over 60% in size
#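 In this displacement format the biotinylated H3(5-23) peptide acetylated at Lys14 serves as ligand at 50 nM, with BAZ2B at 50 nM in PBS pH 7.4 containing 0.01% Tween-20. Donor and acceptor beads are 10 ug/mL final.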
# G9a block: blocks human histone lysine methyltransferase G9a. 8.8% of 350,000 active. AID 504332. G9a H3K9 monomethylation, AlphaScreen, 2 h. Potency, µM (top dose mostly 102 µM), for inactives: top-dose activity, negative = inhibition, actives largely listed as inhibitors. Q96KQ7; also: % is scaled to controls: 0 for no effect and ±100 for the full control effect; nearly all actives have a fitted effect of over 75% in size
#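 Chemiluminescent proximity detection of H3K9 monomethylation, read after 10 min bead incubation in the dark. Reaction: 20 nM G9a, 500 nM biotin-H3K9 peptide, 20 uM SAM cofactor, 2 h, room temperature, following 15 min enzyme-compound preincubation.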
# HP1b binding inh: blocks HP1-beta chromodomain binding to methylated histone tails | AID 540317 | 0.56% of 390,000 active | Potency, µM (titrated, usually from 114 µM), for the others: top-dose activity change, negative = inhibition, actives largely listed as inhibitors | AlphaScreen HP1-beta / biotin-H3K9me3 peptide binding; also: nearly all actives have a fitted effect of over 70% in size
#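 Compound inhibition of the preformed complex between 50 nM HP1-beta and 50 nM biotinylated H3K9me3 peptide was read by AlphaScreen. Buffer was PBS pH 7.4 with 0.01% Tween-20. Incubations ran 30 min at room temperature, with 10 ug/mL donor/acceptor beads.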
# GLS inh: glutaminase GLS (human) inhibition. GLS enzymatic activity, qHTS titration. Potency, µM (doses to about 45.5 µM), for the others: top-dose activity change, negative = inhibition, actives largely listed as inhibitors. 0.21% of 410,000 active; also: % is scaled to controls: 0 for no effect and ±100 for the full control effect
#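 Glutamate formation by hKGA was monitored fluorometrically using coupled glutamate oxidase, HRP and Amplex Red. Substrate was added as 1 mM L-glutamine solution; incubation was 30 min at RT after an initial read.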
# L3MBTL1 inh: L3MBTL1 (human) inhibition. Q9Y468. AlphaScreen L3MBTL1–H3K9me1 peptide binding. Potency, µM (top dose mostly 57.1 µM), for the others: at the highest dose activity, negative = inhibition, usual class: inhibitors. 0.66% of 230,000 active. AID 485360; also: % is scaled to controls: 0 for no effect and ±100 for the full control effect; nearly all actives have a fitted effect of over 60% in size
# Target sequence (Q9Y468 whole entry, looked up): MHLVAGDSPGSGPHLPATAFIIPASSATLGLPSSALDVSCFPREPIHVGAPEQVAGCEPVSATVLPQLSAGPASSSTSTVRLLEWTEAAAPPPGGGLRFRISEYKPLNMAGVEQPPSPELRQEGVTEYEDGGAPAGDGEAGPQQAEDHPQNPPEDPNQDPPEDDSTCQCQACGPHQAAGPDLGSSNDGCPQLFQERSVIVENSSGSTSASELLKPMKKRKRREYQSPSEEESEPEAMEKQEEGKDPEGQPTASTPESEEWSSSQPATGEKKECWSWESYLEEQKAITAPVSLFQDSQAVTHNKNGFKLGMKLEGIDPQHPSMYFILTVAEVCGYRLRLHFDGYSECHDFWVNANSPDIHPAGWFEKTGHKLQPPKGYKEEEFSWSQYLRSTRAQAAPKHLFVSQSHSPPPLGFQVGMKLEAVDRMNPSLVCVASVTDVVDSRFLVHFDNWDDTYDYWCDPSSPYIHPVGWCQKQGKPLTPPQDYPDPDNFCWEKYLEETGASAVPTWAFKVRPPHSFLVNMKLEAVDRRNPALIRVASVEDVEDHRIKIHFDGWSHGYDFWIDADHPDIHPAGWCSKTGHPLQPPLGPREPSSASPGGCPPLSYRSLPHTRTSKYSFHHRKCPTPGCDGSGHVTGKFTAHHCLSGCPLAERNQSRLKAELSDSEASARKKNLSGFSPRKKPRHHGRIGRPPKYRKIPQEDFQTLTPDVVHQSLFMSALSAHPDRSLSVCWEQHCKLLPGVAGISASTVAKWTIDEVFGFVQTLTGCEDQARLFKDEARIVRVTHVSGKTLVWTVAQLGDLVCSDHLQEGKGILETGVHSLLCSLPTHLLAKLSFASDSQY
#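 Displacement of a biotinylated histone H3(1-15) peptide monomethylated at Lys9 (75 nM) from L3MBTL1 (50 nM) was measured by AlphaScreen after a 30 min room-temperature compound incubation; cefsulodin titration served as intraplate control.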
# JMJD2A Tudor inh: JMJD2A Tudor domain (human) inhibition; 4.4% of 390,000 active; O75164; AID 504339; AlphaScreen JMJD2A-Tudor / H3K4me3 peptide binding; Potency, µM (titrated, usually from 114 µM), for inactives: at the top dose activity change, negative = inhibition, hits mostly inhibitors; also: % is scaled to controls: 0 for no effect and ±100 for the full control effect; nearly all actives have a fitted effect of over 50% in size
# * marks the source's active call; other numbers are inactive results; ? = inconclusive; · = not tested or not shown; [ ] = remark or other dose. Sampled rows, rich in hits. Any-hit rate of the full collection: about 10%. Calls follow the shape of the dose curve; as a rule, active = well fitted curve in the direction sought with a large enough effect; inconclusive = small, poorly fitted or top-dose-only effect, or another doubt; inactive = no such curve, though single readings can be large; an effect the other way counts as inactive or inconclusive. Potency is read from the fitted curve at half-maximal effect.
SMILES,BAZ2B inh,G9a block,HP1b binding inh,GLS inh,L3MBTL1 inh,JMJD2A Tudor inh
N#CCCn1c(=O)c(CCc2ccccc2)nc2cnc(N3CCOCC3)nc21,·,-7%[12.7 µM],·,·,·,·
CCn1cnc2cc(NCc3ccncc3)ccc21,-6%,?,28%,48%,·,-13%
CCOC(=O)c1cc2c(=O)n3ccccc3nc2n(CCOC)c1=NC(=O)c1ccncc1,3%,-4%[12.7 µM],28%,-18%,0%[11.4 µM],-17%
C#CC[N+]1(CC#Cc2ccc(C#CC[N+]3(CC#C)CCOCC3)cc2)CCOCC1,9%,8.9µM*,11%,1%,14%,-15%
COC(=O)c1ccc(CCc2cc(O)ccc2O)cc1,·,·,?,?,·,6.3µM*
O=C1c2cc(O)cc(O)c2C(=O)c2c1cc(O)c([C@@H](CO)CCO)c2O,·,·,?,-17%,·,79µM*
O=C(O)c1[nH]c2ccccc2c1C=NCc1ccccc1Cl,-13%,56µM*,29%,3%,-12%,-12%
COc1ccc([N+](=O)[O-])cc1NCc1ccccc1C,-1%,?,75%,26%,20%,32µM*
COc1cccc(-c2nccc(NCCc3c[nH]c4ccc(OC)cc34)n2)c1,·,-2%[0.501 µM],·,·,·,·
Clc1cccc(-c2nc3ccccn3c2Nc2ccc3c(c2)OCCO3)c1,11µM*,?,?,31%,·,22µM*
Cc1nc2cnc(N(C)C)nc2n(CCc2ccccc2)c1=O,·,-2%[0.501 µM],·,·,·,·
Cc1cnc2c(c1SCC(=O)Nc1ccc(F)cc1F)c(=O)n(C)c(=O)n2C,-34%,2%[59 µM],50%,1%,·,2%
CCN(CC)CCN(C(=O)c1ccccc1OC)c1nc2ccc(F)cc2s1,·,?,5%,0%,·,-26%
COc1ccc(C(=O)N2CCCCC2CCN2CCOCC2)cc1 (stereo unspecified),-9%,-3%[59 µM],34%,4%,·,-10%
N#Cc1nc(/C=C/c2ccc(F)cc2)oc1N1CCCCCC1,?,?,?,3%,·,-6%
COc1cccc(-c2nnc(SCC(=O)N3CCCC3=O)n2-c2ccccc2)c1,-2%,?,25%,4%,4%,-19%
O=C(Cc1ccccc1)N/N=C/c1cc(Br)cc(Br)c1O,15%,45%[2.33 µM],44%,20%,·,-16%
CC1=C(C(=O)OCc2ccccc2)C(c2ccccc2Cl)NC(=O)N1CCCCCC(=O)O (stereo unspecified),-31%,79µM*,24%,2%,-13%,-4%
CC1(C)Cc2cccc(Oc3cc(NN4CCCCC4)c([N+](=O)[O-])cc3[N+](=O)[O-])c2O1,?,35µM*,-11%,-2%,-5%,?
CCOc1cc(/C=N/Nc2cc(C)nc(-n3nc(C)cc3C)n2)ccc1O,?,45µM*,117%,13%,?,?
C#CCOCCOCCOCCNc1nc(N2CCN(C(=O)CCCCCCCCCCNC(=O)[C@@H](CCSC)n3cc(CCO)nn3)CC2)nc(N2CCN(C(=O)CCCCCCCCCCNC(=O)[C@H]([C@@H](C)CC)n3cc(CCCCCN)nn3)CC2)n1,?,19%[2.33 µM],?,?,0%,56µM*
COc1ccc(NCC(=O)N/N=C/C=C\c2ccccc2)cc1,?,28µM*,-11%,4%,?,?
O=C1CCc2cc(S(=O)(=O)Nc3cccc(F)c3)ccc2N1,·,·,·,·,·,-17%
Cc1ccc(S(=O)(=O)NC(=O)NCCCCNC(=O)NS(=O)(=O)c2ccc(C)cc2)cc1,7%,7%,76%,-2%,·,-8%[11.4 µM]
Cc1ccc(C(=O)N2CCN(Cc3nc4sc5c(c4c(=O)[nH]3)CCCC5)CC2)cc1,-1%,-9%[59 µM],37%,-9%,·,-16%
